According to PubChem BioAssay (NCI):
Compounds without any hit were thinned out: in the full panel of roughly 83,000, 20% have a hit.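 Growth was measured after 48 h exposure to one concentration of compound in 96-well plates. Values under 10 count as active.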 Activity calls are given as the source filed them.

Legend:
Test in all cases: NCI-60 one-dose screen, 48 h (100 = growth as untreated, 0 = no growth, -100 = all killed)
Conditions in all cases: 10 µM unless noted
T-47D breast = test system: T-47D breast
MDA-MB-435 melanoma = test system: MDA-MB-435 melanoma
SW-620 colon = test system: SW-620 colon
MCF7 breast = test system: MCF7 breast
HCT-116 colon = test system: HCT-116 colon
HCC-2998 colon = test system: HCC-2998 colon
KM12 colon = test system: KM12 colon
BT-549 breast = test system: BT-549 breast

Measured: growth

O=C(Nc1ccc(Cl)c(Cl)c1)O/N=C\c1c(Cl)ccc([N+](=O)[O-])c1Cl
active: T-47D breast -46.8% | MDA-MB-435 melanoma -31% | SW-620 colon -79.3% | MCF7 breast -62.9% | HCT-116 colon -83.5% | HCC-2998 colon -64.7% | KM12 colon -71.8%

CC(=O)N1CCN(CCNC(=O)n2cc(-c3ccncc3)c(-c3ccc(O)c(Cl)c3)n2)CC1
inactive: T-47D breast 112% | MDA-MB-435 melanoma 103% | SW-620 colon 130% | MCF7 breast 102% | HCT-116 colon 111% | HCC-2998 colon 118% | KM12 colon 103%

COc1cc(-c2nn(-c3ccc(NC(=O)Nc4ccc(Cl)c(Cl)c4)cc3)cc2-c2ccncc2)ccc1Cl
inactive: T-47D breast 47.5% | MDA-MB-435 melanoma 29.1% | SW-620 colon 35.2% | MCF7 breast 28.4% | HCT-116 colon 13.4% | HCC-2998 colon 21.8% | KM12 colon 16.1%

O=C(Nc1ccc(-n2cc(-c3ccncc3)c(-c3ccc(Cl)c(O)c3)n2)cc1)c1cc(C(F)(F)F)cc(C(F)(F)F)c1
inactive: T-47D breast 47.9% | MDA-MB-435 melanoma 52.5% | SW-620 colon 81.4% | MCF7 breast 30.3% | HCT-116 colon 33.6% | HCC-2998 colon 74.2% | KM12 colon 28%

Nc1ccc(S(=O)(=O)Nc2cc(F)cc(F)c2)cc1
inactive: T-47D breast 105% | MDA-MB-435 melanoma 102% | SW-620 colon 91.6% | MCF7 breast 108% | HCT-116 colon 109% | HCC-2998 colon 106% | KM12 colon 107%

COc1cc(-c2nn(-c3ccc(NC(=O)Nc4ccc(Cl)c(C(F)(F)F)c4)cc3)cc2-c2ccncc2)ccc1Cl
inactive: T-47D breast 15.1% | SW-620 colon 13.4%
active: MDA-MB-435 melanoma 4% | MCF7 breast 8.22% | HCT-116 colon 2.34% | HCC-2998 colon -2.15% | KM12 colon 6.77%

CC(=O)O.[In]
inactive: T-47D breast 103% | MDA-MB-435 melanoma 102% | SW-620 colon 106% | MCF7 breast 108% | HCT-116 colon 106% | HCC-2998 colon 108% | KM12 colon 104%

NCCCOc1cc2ccccc2cc1C(=O)Nc1ccc(Cl)cc1OC(=O)c1cc2ccccc2cc1OCCCN
active: T-47D breast -55.9% | MDA-MB-435 melanoma -76.9% | SW-620 colon -94.9% | MCF7 breast -78.9% | HCT-116 colon -92.6% | KM12 colon -96.5%

COc1ccc(C2CC(=O)c3c(O)cc(OC4OC(COC5OC(C)C(O)C(O)C5O)C(O)C(O)C4O)cc3O2)cc1O (centres undefined)
inactive: T-47D breast 121% | MDA-MB-435 melanoma 102% | SW-620 colon 113% | MCF7 breast 95.1% | HCT-116 colon 43.6% | HCC-2998 colon 129% | KM12 colon 124%

CCS(=O)(=O)N[C@@H]1O[C@H](COC(C)=O)C(OC(C)=O)[C@H](OC(C)=O)C1OC(C)=O (some centres undefined)
inactive: T-47D breast 90.7% | MDA-MB-435 melanoma 103% | MCF7 breast 103% | HCT-116 colon 95.3% | KM12 colon 106%

NC(=O)c1c(Nc2ccccc2)nn2cc(-c3nc4ccccc4s3)c(N)nc12
inactive: BT-549 breast 102% | MDA-MB-435 melanoma 102% | SW-620 colon 105% | MCF7 breast 81.4% | HCT-116 colon 99.1% | HCC-2998 colon 97.3% | KM12 colon 99.5%

COC(=O)c1cc(=O)nc(N/N=C/c2ccccc2O)s1
active: MCF7 breast 5.18%
inactive: T-47D breast 73.1% | MDA-MB-435 melanoma 100% | SW-620 colon 106% | HCC-2998 colon 89.1% | KM12 colon 95.3%

O=c1[nH]c2cc(O)ccc2n2cc3c(F)cccc3c12
active: MDA-MB-435 melanoma -12.2% | MCF7 breast -3.3%
inactive: T-47D breast 39.1% | HCT-116 colon 19.9% | KM12 colon 34.7%

COC(=O)[C@H](Cc1cn(C)cn1)NC(=O)[C@H](Cc1c[nH]c2ccccc12)NC(=O)Nc1cc(C(F)(F)F)cc(C(F)(F)F)c1
active: T-47D breast -72.2% [100 µM] | MDA-MB-435 melanoma -88.5% [100 µM] | SW-620 colon -38.1% [100 µM] | HCT-116 colon -89.1% [100 µM] | HCC-2998 colon -96.8% [100 µM] | KM12 colon -86.6% [100 µM]

C=CC1CN2CCC1CC2C(O)c1ccnc2ccc(OC)cc12 (centres undefined)
inactive: T-47D breast 102% | MDA-MB-435 melanoma 100% | MCF7 breast 91% | HCT-116 colon 49.8% | HCC-2998 colon 155% | KM12 colon 112%

Cc1[nH]n(C(=S)Nc2nc3cc(Cl)c(F)cc3s2)c(=O)c1N=Nc1ccc(F)c(Cl)c1
inactive: T-47D breast 79.6% | MDA-MB-435 melanoma 124% | SW-620 colon 102% | HCC-2998 colon 114% | KM12 colon 110%

CC(=O)Nc1nc(C)c(C(=O)N/N=C/c2cccs2)s1
inactive: T-47D breast 67.8% | MDA-MB-435 melanoma 111% | SW-620 colon 94.2% | HCC-2998 colon 114% | KM12 colon 116%

CN1C(=O)C(=Cc2coc3ccc(Br)cc3c2=O)C(=O)N(C)C1=O
inactive: T-47D breast 101% | MDA-MB-435 melanoma 109% | MCF7 breast 88.3% | HCT-116 colon 95.2% | HCC-2998 colon 98.5% | KM12 colon 114%

O=C1c2cc([N+](=O)[O-])ccc2-c2cc(Cl)c(NC(=O)C(F)(F)F)cc21
inactive: T-47D breast 85.2% | MDA-MB-435 melanoma 114% | MCF7 breast 35.8% | HCT-116 colon 104% | HCC-2998 colon 104% | KM12 colon 114%

CC(Br)c1nc2ccccc2cc1C(N)=O (centres undefined)
inactive: T-47D breast 95.7% | MDA-MB-435 melanoma 112% | MCF7 breast 84.9% | HCT-116 colon 106% | HCC-2998 colon 102% | KM12 colon 105%

COc1ccc2cnc(N)c(C#Cc3cc(C(=O)Nc4ccc(CN5CCN(C)CC5)c(C(F)(F)F)c4)cnc3C)c2c1
inactive: BT-549 breast 54.7% | MDA-MB-435 melanoma 26.2% | SW-620 colon 13.8% | MCF7 breast 39% | HCT-116 colon 20.5% | HCC-2998 colon 86.1% | KM12 colon 11%

O=C(CCC(=O)N(CCO)CCO)N(CCO)CCO
inactive: T-47D breast 98.5% | MDA-MB-435 melanoma 109% | MCF7 breast 94.6% | HCT-116 colon 95.7% | HCC-2998 colon 110% | KM12 colon 99.8%

OC(c1ccccc1)(c1ccccc1)C(F)(F)F
inactive: T-47D breast 92.1% | MDA-MB-435 melanoma 103% | MCF7 breast 104% | HCT-116 colon 107% | KM12 colon 92.3%

CC/C(=N\Nc1nc2ccccc2n1C)c1ccccn1
inactive: BT-549 breast 21% | MDA-MB-435 melanoma 18.9% | SW-620 colon 30% | HCT-116 colon 11.7% | HCC-2998 colon 32.3% | KM12 colon 18.5%
active: MCF7 breast 8.78%

O=C(Nc1ccc(-n2cc(-c3ccncc3)c(-c3ccc(Cl)c(O)c3)n2)cc1)c1ccc(Cl)c(C(F)(F)F)c1
active: MDA-MB-435 melanoma 3.99% | SW-620 colon -79.4% | MCF7 breast 6.22% | HCC-2998 colon 5.55% | KM12 colon 3.31%
inactive: T-47D breast 47.2%

CCOC(=O)c1c2c(cn1Cc1ccccc1)-c1oncc1CC2
inactive: BT-549 breast 94.5% | MDA-MB-435 melanoma 111% | SW-620 colon 103% | MCF7 breast 98.8% | HCT-116 colon 90.5% | HCC-2998 colon 111% | KM12 colon 104%

O=C(N/N=C\c1ccc(-c2ccc(Br)cc2)o1)c1cc2oc(-c3cccc(C(F)(F)F)c3)cc2[nH]1
inactive: T-47D breast 101% | MDA-MB-435 melanoma 98.9% | SW-620 colon 118% | MCF7 breast 89.9% | HCC-2998 colon 85.5% | KM12 colon 74%

O=C1OC(c2ccc(-c3ccccc3)cc2)=C/C1=C/c1c2ccccc2cc2ccccc12
inactive: T-47D breast 102% | MDA-MB-435 melanoma 102% | SW-620 colon 96.9% | MCF7 breast 83.9% | HCC-2998 colon 98.7% | KM12 colon 97.3%

N#Cc1c2cccnc2c2nnc3cc(Cl)c(Cl)cc3n12
active: SW-620 colon -39% | MCF7 breast 1.41%
inactive: T-47D breast 25.9% | MDA-MB-435 melanoma 84.4% | HCC-2998 colon 13.4% | KM12 colon 47.5%

Cc1nc(NC(=S)Nc2ccc(F)cc2)sc1C(=O)NNC(=S)Nc1ccc(F)cc1
inactive: T-47D breast 35.6% | MDA-MB-435 melanoma 71.5% | SW-620 colon 86.7% | MCF7 breast 72.2% | HCC-2998 colon 68.4% | KM12 colon 76.6%

O=C(Nc1ccc(-n2cc(-c3ccncc3)c(-c3ccc(Cl)c(O)c3)n2)cc1)Nc1ccc(Cl)c(C(F)(F)F)c1
active: T-47D breast 4.31% | MDA-MB-435 melanoma -37.7% | MCF7 breast -0.973% | HCT-116 colon -15.8% | HCC-2998 colon 0.686% | KM12 colon 1.21%

COc1ccc2cc(C(C)C(=O)Nc3ccc(S(=O)(=O)Nc4cc(C)on4)cc3)ccc2c1 (centres undefined)
inactive: T-47D breast 84.8% | MDA-MB-435 melanoma 105% | MCF7 breast 102% | HCT-116 colon 96.5% | KM12 colon 110%

CCCCn1c(Cc2ccc(OC)cc2)nc2cc(OC)c(OC)cc2c1=O
inactive: T-47D breast 57% | MDA-MB-435 melanoma 83.7% | SW-620 colon 92.5% | MCF7 breast 81.3% | HCC-2998 colon 98.1% | KM12 colon 93.6%

O=c1c(N=Nc2nccs2)c(-c2ccccc2)[nH]n1-c1nc(-c2ccccc2)cs1
inactive: T-47D breast 43.7% | MDA-MB-435 melanoma 26.7% | HCT-116 colon 26.9% | HCC-2998 colon 42.2% | KM12 colon 28.5%

Cc1ncc(C(=O)Nc2ccc(CN3CCN(C)CC3)c(C(F)(F)F)c2)cc1C#Cc1c(N)ncc2ccc(F)cc12
active: MDA-MB-435 melanoma -66.5% | SW-620 colon -72.1% | MCF7 breast -72.6% | HCT-116 colon -72% | KM12 colon -80.7%
inactive: BT-549 breast 23.6% | HCC-2998 colon 39.1%

COc1ccc(C2C3(C#N)C(N)=NC(=C(C#N)C#N)C23C#N)cc1OC (centres undefined)
inactive: T-47D breast 110% | MDA-MB-435 melanoma 107% | SW-620 colon 106% | MCF7 breast 108% | HCC-2998 colon 122% | KM12 colon 118%

CC(=O)Nc1nc(C)c(C(=O)N/N=C/N2CCCCC2)s1
inactive: T-47D breast 98.4% | MDA-MB-435 melanoma 125% | MCF7 breast 94.8% | HCT-116 colon 55.8% | HCC-2998 colon 20.3% | KM12 colon 128%

O=[N+]([O-])c1ccc(-c2ncc(-c3ccc(O)cc3O)[nH]2)cc1
inactive: T-47D breast 102% | MDA-MB-435 melanoma 121% | SW-620 colon 106% | MCF7 breast 90.3% | HCC-2998 colon 123% | KM12 colon 112%
